IL1B secr inh – blocks inflammasome-driven IL-1 beta release; THP-1 LPS/ATP IL-1B secretion, AlphaLISA, 16 h; active compounds read low; activity change, % at 57.5 µM; 4.7% of 360,000 active; AID 743279; in the data active = activity change below about -50%; inconclusive = mostly about -30% to -49%; note: % is set by controls: 0 for no effect and ±100 for the full control effect
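THP-1 cells pretreated 1 hr with compounds (up to 57.5 uM final), then stimulated with LPS (250 ng/mL final) plus ATP (1.25 mM final); secreted IL-1B measured by AlphaLISA after 16 hr, decreased signal indicating inhibition.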
DT40 TDP1 no CPT – qHTS for Inhibitors of human tyrosyl-DNA phosphodiesterase 1 (TDP1): qHTS in cells in absence of CPT; DT40 Tdp1-/- hTDP1 cells, no CPT, ATP luminescence, 48 h; Potency, µM (doses to about 46.2 µM), without a hit: at the top dose activity change, negative = growth inhibition, actives largely listed as inhibitors; AID 686978, 2013; 15% of 420,000 active; note: potency is the fitted concentration of half-maximal effect; % is set by controls: 0 for no effect and ±100 for the full control effect; nearly all actives have a fitted effect of over 55% in size
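DT40 Tdp1-/-;hTDP1 cells, no CPT (DMSO vehicle only), 400 cells/well; compounds pin-transferred; ≥48 hr, 37 °C; CellTiter-Glo 30 min RT dark, luminescence read.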
Chronic BCR inh – chronic active BCR signaling inhibition. ABC-DLBCL IkBa-CBG/CBR reporter, luminescence ratio, 4 h. Potency, µM (titrated, usually from 46.1 µM), for inactives: at the highest dose activity change, negative = inhibition, most hits filed as inhibitors. 0.05% of 340,000 active; active = well fitted inhibition curve with a large enough effect in the signal ratio, with a control signal flat, not every such curve was filed as active; inconclusive = small, poorly fitted or top-dose-only effect, or effect the other way, or a change in a side signal; the % refers to the signal ratio;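 note: potency is the fitted concentration of half-maximal effect; plate controls were basal doxycycline-induced cells for no effect and cells given 10 µM MG132 for full effect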
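TMD8 human ABC-DLBCL cells with doxycycline-inducible IκBα–green luciferase fusion and unfused red luciferase, in 0.5% FBS medium; compounds up to 46 uM, 4 h at 37C. Green/red luminescence ratio, filter-overlap corrected, fitted to concentration-response curves.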
MCF10A rereplic – inducers of DNA re-replication in MCF 10A breast cells. Potency, µM (titrated, usually from 46.1 µM), without a hit: top-dose activity, positive = re-replication, most hits filed as activators. AID 624296. MCF 10A DNA re-replication, Hoechst nuclear intensity, 48 h. 2.9% of 350,000 active; note: potency is the fitted concentration of half-maximal effect; % of control where 0% means no effect; nearly all actives have a fitted effect of over 50% in size
SW480 rerep – induces DNA re-replication in SW480 colon adenocarcinoma cells. SW480 DNA re-replication, Hoechst DNA content imaging, 48 h. Potency, µM (highest dose often 46.1 µM), inactives show at the top dose re-replication activation, hits mostly activators. 1.8% of 340,000 active. AID 624297; note: potency is the fitted concentration of half-maximal effect; % of control where 0% means no effect; nearly all actives have a fitted effect of over 55% in size
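Compounds, transferred as 23 nL by pin tool, were incubated with cells for 48 hr; DNA content per nucleus was then quantified by Hoechst staining and fluorescence plate imaging.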
TDP1 cell CPT – growth inhibition of DT40 Tdp1-/-;hTDP1 cells with camptothecin (screen for TDP1 inhibitors). 12% of 420,000 active. chicken DT40 Tdp1-/-;hTDP1 cells + 20 nM CPT, ATP luminescence, 48 h. Potency, µM (top dose mostly 46.2 µM), for the others: at the highest dose activity change, negative = growth inhibition, actives largely listed as inhibitors; note: potency is the fitted concentration of half-maximal effect; % is set by controls: 0 for no effect and ±100 for the full control effect; nearly all actives have a fitted effect of over 55% in size
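Chicken DT40 Tdp1-/- cells complemented with human TDP1, 400 cells/well, exposed to compounds plus 20 nM camptothecin for at least 48 h at 37 C; viability read as ATP content by CellTiter-Glo luminescence.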
Numbers without * were called inactive; u = inconclusive; x = no result given. This is a sample that favours compounds with a hit; in the whole collection about 19% have one here. Unless noted, calls come from the whole dose curve; as a rule, active = well fitted curve in the direction sought with a large enough effect; inconclusive = small, poorly fitted or top-dose-only effect, or another doubt; inactive = no such curve, though single readings can be large; an effect the other way counts as inactive or inconclusive.

SMILES	IL1B secr inh	DT40 TDP1 no CPT	Chronic BCR inh	MCF10A rereplic	SW480 rerep	TDP1 cell CPT
OC(COCc1ccccc1)CN1CCc2ccccc2C1 (centres undefined)	3	u	2%	-2%	x	-9%
Cc1ccnc(Nc2nc(-c3c(C)nc4sccn34)cs2)c1	-61*	u	u	u	-10%	u
Cc1ccc(S(=O)(=O)N/N=C\c2cn(CC(N)=O)c3ccccc23)cc1	6	-3%	0%	-2%	-4%	10%
COc1cc(/C=C/C(=O)O)cc(OC)c1O	17	6%	x	5%	7%	5%
CC(=O)c1cccc(OCc2cc(C(=O)N3CC4C[C@@H]5CC3C[C@H](C4)C5)no2)c1	18	1.5µM*	8%	-6%	-7%	2.6µM*
C#CCNC(=O)C[C@@H]1C[C@@]2(C(=O)OC)CC(C)(C)CC=C2N(CCCCCCCC)C1=O	-15	16µM*	x	x	x	u
S=c1[nH]ncn1/N=C/c1cccs1	33	24%	-5%	-3%	2%	14%
COc1cc(C)ccc1OC(C)C(=O)Nc1ccc(N2CCCCC2)cc1 (centres undefined)	-16	13µM*	2%	10%	3%	u
COc1ccc(C(=O)On2c(-c3ccc(Br)cc3)nc3ccccc3c2=O)cc1	u	18µM*	u	9.2µM*	u	u
COc1ccc2oc(C(=O)NN3C(C)CCCC3C)c(C)c2c1 (centres undefined)	30	u	2%	2%	-1%	u
COc1ccc(OC)c(NC(=O)Cn2cc(C=O)c3ccccc32)c1	46	u	0%	-2%	-10%	u
O=C(NC(NC1CCS(=O)(=O)C1)C(Cl)(Cl)Cl)c1ccc(Br)cc1 (centres undefined)	-3	7.3µM*	0%	1%	-18%	8.2µM*
CN(C)CCCNc1nc2cc(-c3ccc(C(=O)N4CCN(C)CC4)cc3)sc2c(=O)n1C	11	u	x	x	x	-1%
C=CCN1C(=O)c2ccc(C(=O)N3CCC(C(N)=O)CC3)cc2C1=O	5	4%	-1%	5%	-10%	16%
CCSc1nc(-c2ccccc2OC)nc2c1Cc1c(CO)cnc(C)c1O2	x	8.2µM*	x	x	x	8.2µM*
Cc1cccc(/C=N/NC(=O)c2ccc(NC(=O)c3cccc(Cl)c3)cc2)n1	-1	-25%	24%	u	u	-5%
C=CCNC(=O)/C(C#N)=C/c1ccccc1Cl	-58*	u	2%	12%	-140%	u
COc1cc(/C=C2\SC(=Nc3cccnc3)NC2=O)cc(OC)c1OC	75	u	1%	3.7µM*	2%	u
COc1ccc(-n2c(=O)c3c4c(sc3n(Cc3ccccc3Cl)c2=O)CCC4)c(OC)c1	x	21µM*	x	x	x	u
CCOc1ccc(C(=O)OCc2cc(=O)n3cc(C)sc3n2)cc1	x	4%	x	x	x	-1%
COc1cc(OC)c(NC(=O)CCNS(=O)(=O)c2ccc3c(c2)CC(C)N3C(C)=O)cc1Cl (centres undefined)	107	22%	-2%	-5%	10%	19%
CC1C(=O)C(C)C(c2cc(Cl)ccc2O)NC1c1cc(Cl)ccc1O (centres undefined)	-75*	-73%	u	u	u	u
CCCCN1C(=O)c2ccc(C(=O)NC3(C)CCS(=O)(=O)C3)cc2C1=O (centres undefined)	9	u	u	9%	-2%	1%
O=C(Nc1ncccc1O)c1ccc(NS(=O)(=O)c2ccc3[nH]c(=O)[nH]c3c2)cc1	-2	u	u	4%	16µM*	u
Cc1n[nH]c(C)c1CCc1nc2c3ccccc3nc(SCC(=O)Nc3ccccc3F)n2n1	60	u	u	u	0%	u
SMILES	IL1B secr inh	DT40 TDP1 no CPT	Chronic BCR inh	MCF10A rereplic	SW480 rerep	TDP1 cell CPT
CCc1cccc(NC(=O)c2cc3c(=O)n(Cc4ccc(OC)cc4)ccc3nc2C)c1	x	15µM*	x	x	x	u
Cc1ccc(CCNC(=O)C23CN(Cc4ccccc4)CC2C(c2ccc([N+](=O)[O-])cc2)=NO3)cc1 (centres undefined)	u	u	u	-2%	-4%	21µM*
CC1CCC(C(=O)NC(C(=O)N2CCc3ccccc3C2)C(C)C)CC1 (centres undefined)	9	u	1%	9%	-1%	16µM*
Cc1nc2cc(F)ccc2n1C1CCN(C(=O)c2c(F)cccc2F)CC1	24	21µM*	-5%	0%	-1%	12µM*
COc1ccc(CN2C(=O)CNC2=S)cc1	24	8%	u	-1%	6%	-7%
CN1CCN(CCc2nc3cc(NC(=O)COc4ccccc4)ccc3n2C)CC1	3	-19%	1%	u	-17%	6%
Cc1ccc(-n2nnnc2SCn2nnc3ccccc3c2=O)c(C)c1	-6	8.2µM*	x	4%	-1%	9.2µM*
CC1=C(C(=O)OC2CCCC2)C(c2cccc(Cl)c2Cl)CC(=O)N1 (centres undefined)	x	23µM*	x	x	x	u
COc1cccc(CN(CC(=O)NCc2ccccc2)C(=O)c2csnn2)c1	14	-22%	12%	-1%	-16%	1%
Cc1ccc(Cn2c(=O)n(Cc3ccccc3)c(=O)c3oc4ccccc4c32)cc1	x	5%	x	x	x	15%
CC(=O)Nc1nnc(SCC(=O)Nc2nc(C)cs2)s1	17	6%	-3%	-6%	-4%	6%
COc1ccccc1-n1cc(-c2ccc(C)cc2)nc1S(=O)(=O)CC(=O)Nc1ccccc1C(F)(F)F	x	16µM*	x	x	x	u
COC(=O)N1CCC[C@@]2(CCN(C(=O)Nc3ccccc3)C2)C1	x	-4%	x	x	x	10%
Cc1ccc(C(=O)Nc2cc([N+](=O)[O-])ccc2F)s1	5	-3%	-7%	5%	-8%	-3%
CCCCCCc1ccc(N2C[C@H](C)[C@@H](CC(=O)NCc3ccccc3)C2=O)cc1	2	u	5%	2%	-5%	u
CCOc1ccc(NC(=O)Cn2cc(C(=O)c3ccc(CC)cc3)c(=O)c3cc(C)ccc32)cc1	x	-24%	x	x	x	-12%
CCN(CC)CCCNC(=O)Cn1c(-c2cccs2)cc2cc(Cl)ccc21	x	21µM*	x	x	x	u
CCOC(=O)c1cc(C)sc1NC(=O)C(c1ccccc1)c1ccccc1	-8	u	u	26µM*	0%	u
COc1ccccc1N(CC(=O)Nc1ccc(Cc2ccncc2)cc1)S(=O)(=O)c1ccccc1	-24	u	-19%	u	-87%	23µM*
